Laboratory results published in publication PMC11006913.

What was measured:
Assay in all cases: PBM; 200 nM protein, PBS
Conditions in all cases: dsDNA, one strand shown
[1] = molecular target: HOXB4 (Homo sapiens, UniProt P17483 148-234)
[2] = molecular target: HOXB4 (Homo sapiens, UniProt P17483 148-234, V174I)
[3] = molecular target: MSX2 (Homo sapiens, UniProt P35548 130-214, R199I)
[4] = molecular target: MSX2 (Homo sapiens, UniProt P35548 130-214)
[5] = molecular target: PROP1 (Homo sapiens, UniProt O75360 56-141)
[6] = molecular target: PROP1 (Homo sapiens, UniProt O75360 56-141, R99H)
[7] = molecular target: PROP1 (Homo sapiens, UniProt O75360 56-141, F88S)
[8] = molecular target: MSX2 (Homo sapiens, UniProt P35548 130-214, F161Y)
[9] = molecular target: ALX3 (Homo sapiens, UniProt O95076 139-225, N203Q)
[10] = molecular target: ALX3 (Homo sapiens, UniProt O95076 139-225)
[11] = molecular target: ALX3 (Homo sapiens, UniProt O95076 139-225, L168Q)
[12] = molecular target: ALX3 (Homo sapiens, UniProt O95076 139-225, L168V)
[13] = molecular target: ALX3 (Homo sapiens, UniProt O95076 139-225, N203S)
[14] = molecular target: ALX1 (Homo sapiens, UniProt Q15699 118-204, L144V)
[15] = molecular target: ALX1 (Homo sapiens, UniProt Q15699 118-204, L144R)
[16] = molecular target: ALX1 (Homo sapiens, UniProt Q15699 118-204)
Sequence of ALX1 (Homo sapiens, UniProt Q15699 118-204) (Q15699 118-204): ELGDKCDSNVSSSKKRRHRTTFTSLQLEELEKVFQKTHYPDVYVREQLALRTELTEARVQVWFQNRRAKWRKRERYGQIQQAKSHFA

Sequence of HOXB4 (Homo sapiens, UniProt P17483 148-234) (P17483 148-234): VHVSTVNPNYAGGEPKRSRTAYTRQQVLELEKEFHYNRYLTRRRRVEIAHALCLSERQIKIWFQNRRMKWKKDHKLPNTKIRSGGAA
Sequence of HOXB4 (Homo sapiens, UniProt P17483 148-234, V174I) (P17483 148-234 V174I): as the sequence (P17483 148-234) above, with V27I counted along it
Sequence of MSX2 (Homo sapiens, UniProt P35548 130-214, R199I) (P35548 130-214 R199I): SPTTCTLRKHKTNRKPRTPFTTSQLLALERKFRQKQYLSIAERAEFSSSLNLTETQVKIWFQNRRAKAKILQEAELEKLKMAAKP
Sequence of MSX2 (Homo sapiens, UniProt P35548 130-214, F161Y) (P35548 130-214 F161Y): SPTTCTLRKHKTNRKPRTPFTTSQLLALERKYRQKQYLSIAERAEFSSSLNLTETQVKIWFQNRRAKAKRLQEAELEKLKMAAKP
Sequence of ALX3 (Homo sapiens, UniProt O95076 139-225, N203Q) (O95076 139-225 N203Q): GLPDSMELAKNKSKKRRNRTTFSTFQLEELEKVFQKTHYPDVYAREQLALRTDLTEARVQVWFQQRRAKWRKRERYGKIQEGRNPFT
Sequence of MSX2 (Homo sapiens, UniProt P35548 130-214) (P35548 130-214): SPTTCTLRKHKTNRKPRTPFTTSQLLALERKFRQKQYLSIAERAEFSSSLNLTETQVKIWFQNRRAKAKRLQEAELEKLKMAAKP
Sequence of PROP1 (Homo sapiens, UniProt O75360 56-141, R99H) (O75360 56-141 R99H): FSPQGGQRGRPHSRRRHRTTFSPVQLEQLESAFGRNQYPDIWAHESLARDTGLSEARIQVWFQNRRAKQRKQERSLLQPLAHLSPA
Sequence of ALX3 (Homo sapiens, UniProt O95076 139-225) (O95076 139-225): as the sequence (O95076 139-225 N203Q) above, with Q65N counted along it
Sequence of PROP1 (Homo sapiens, UniProt O75360 56-141, F88S) (O75360 56-141 F88S): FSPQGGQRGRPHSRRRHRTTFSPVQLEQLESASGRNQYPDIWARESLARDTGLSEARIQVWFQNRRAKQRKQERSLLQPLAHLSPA
Sequence of ALX3 (Homo sapiens, UniProt O95076 139-225, N203S) (O95076 139-225 N203S): as the sequence (O95076 139-225 N203Q) above, with Q65S counted along it
Sequence of ALX1 (Homo sapiens, UniProt Q15699 118-204, L144V) (Q15699 118-204 L144V): as the sequence (Q15699 118-204) above, with L27V counted along it
Sequence of ALX3 (Homo sapiens, UniProt O95076 139-225, L168Q) (O95076 139-225 L168Q): as the sequence (O95076 139-225 N203Q) above, with L30Q, Q65N counted along it
Sequence of ALX1 (Homo sapiens, UniProt Q15699 118-204, L144R) (Q15699 118-204 L144R): as the sequence (Q15699 118-204) above, with L27R counted along it
Sequence of ALX3 (Homo sapiens, UniProt O95076 139-225, L168V) (O95076 139-225 L168V): as the sequence (O95076 139-225 N203Q) above, with L30V, Q65N counted along it
Sequence of PROP1 (Homo sapiens, UniProt O75360 56-141) (O75360 56-141): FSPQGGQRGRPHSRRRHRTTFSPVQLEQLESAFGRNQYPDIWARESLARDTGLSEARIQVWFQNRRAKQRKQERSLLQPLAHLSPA

Q: For ATCGTTCC, which binding signal [1] is on record?
A: 9.81 upbm affinity estimate (log intensity, higher = more binding, comparable within an allelic series)

Q: What about the binding signal [2] of the same sequence?
A: 9.76 upbm affinity estimate (log intensity, higher = more binding, comparable within an allelic series)

Q: CCTGTCCC was tested. Which binding signal [1] did it give?
A: 7.61 upbm affinity estimate (log intensity, higher = more binding, comparable within an allelic series)

Q: And the binding signal [2]?
A: 7.76 upbm affinity estimate (log intensity, higher = more binding, comparable within an allelic series)

Q: Which results are given for AGACCCGA?
A: binding signal [1]: 7.82 upbm affinity estimate (log intensity, higher = more binding, comparable within an allelic series); binding signal [2]: 7.69 upbm affinity estimate (log intensity, higher = more binding, comparable within an allelic series)

Q: With GCTCCCCC as the sequence, how does the binding signal [1] read?
A: 7.43 upbm affinity estimate (log intensity, higher = more binding, comparable within an allelic series)

Q: And the binding signal [2]?
A: 7.43 upbm affinity estimate (log intensity, higher = more binding, comparable within an allelic series)

Q: AACGATAT was tested. Which binding signal [1] did it give?
A: 10.7 upbm affinity estimate (log intensity, higher = more binding, comparable within an allelic series)

Q: And the binding signal [2]?
A: 10.9 upbm affinity estimate (log intensity, higher = more binding, comparable within an allelic series)

Q: With GTCGATGA as the sequence, how does the binding signal [1] read?
A: 9.83 upbm affinity estimate (log intensity, higher = more binding, comparable within an allelic series)

Q: What about the binding signal [2] of the same sequence?
A: 9.24 upbm affinity estimate (log intensity, higher = more binding, comparable within an allelic series)

Q: Which results are given for CGGGCTGC?
A: binding signal [1]: 7.97 upbm affinity estimate (log intensity, higher = more binding, comparable within an allelic series); binding signal [2]: 7.82 upbm affinity estimate (log intensity, higher = more binding, comparable within an allelic series); binding signal [3]: 9.39 upbm affinity estimate (log intensity, higher = more binding, comparable within an allelic series); binding signal [4]: 9.57 upbm affinity estimate (log intensity, higher = more binding, comparable within an allelic series); binding signal [5]: 6.7 upbm affinity estimate (log intensity, higher = more binding, comparable within an allelic series); binding signal [6]: 6.83 upbm affinity estimate (log intensity, higher = more binding, comparable within an allelic series); binding signal [7]: 6.68 upbm affinity estimate (log intensity, higher = more binding, comparable within an allelic series); binding signal [8]: 9.57 upbm affinity estimate (log intensity, higher = more binding, comparable within an allelic series)

Q: CTGGGGGA was tested. Which binding signal [1] did it give?
A: 7.75 upbm affinity estimate (log intensity, higher = more binding, comparable within an allelic series)

Q: And the binding signal [2]?
A: 7.53 upbm affinity estimate (log intensity, higher = more binding, comparable within an allelic series)

Q: And the binding signal [9]?
A: 7.77 upbm affinity estimate (log intensity, higher = more binding, comparable within an allelic series)

Q: And the binding signal [10]?
A: 7.77 upbm affinity estimate (log intensity, higher = more binding, comparable within an allelic series)

Q: And the binding signal [11]?
A: 7.72 upbm affinity estimate (log intensity, higher = more binding, comparable within an allelic series)

Q: And the binding signal [12]?
A: 7.67 upbm affinity estimate (log intensity, higher = more binding, comparable within an allelic series)

Q: What about the binding signal [13] of the same sequence?
A: 7.72 upbm affinity estimate (log intensity, higher = more binding, comparable within an allelic series)

Q: How did the binding signal [1] turn out when CCGGGTTC was run?
A: 7.62 upbm affinity estimate (log intensity, higher = more binding, comparable within an allelic series)

Q: What about the binding signal [2] of the same sequence?
A: 7.65 upbm affinity estimate (log intensity, higher = more binding, comparable within an allelic series)

Q: How did the binding signal [1] turn out when GAACATAA was run?
A: 10.5 upbm affinity estimate (log intensity, higher = more binding, comparable within an allelic series)

Q: What about the binding signal [2] of the same sequence?
A: 10.7 upbm affinity estimate (log intensity, higher = more binding, comparable within an allelic series)

Q: What does the source list for CCTGATTA?
A: binding signal [1]: 11.8 upbm affinity estimate (log intensity, higher = more binding, comparable within an allelic series); binding signal [2]: 12.4 upbm affinity estimate (log intensity, higher = more binding, comparable within an allelic series)

Q: Which binding signal [1] does the source give for CGGGATGC here?
A: 7.47 upbm affinity estimate (log intensity, higher = more binding, comparable within an allelic series)

Q: What about the binding signal [2] of the same sequence?
A: 7.57 upbm affinity estimate (log intensity, higher = more binding, comparable within an allelic series)

Q: And the binding signal [14]?
A: 6.54 upbm affinity estimate (log intensity, higher = more binding, comparable within an allelic series)

Q: What about the binding signal [15] of the same sequence?
A: 6.46 upbm affinity estimate (log intensity, higher = more binding, comparable within an allelic series)

Q: What about the binding signal [16] of the same sequence?
A: 6.51 upbm affinity estimate (log intensity, higher = more binding, comparable within an allelic series)

Q: Which results are given for ACTAATAA?
A: binding signal [1]: 12 upbm affinity estimate (log intensity, higher = more binding, comparable within an allelic series); binding signal [2]: 12.5 upbm affinity estimate (log intensity, higher = more binding, comparable within an allelic series); binding signal [9]: 8.53 upbm affinity estimate (log intensity, higher = more binding, comparable within an allelic series)

Q: ATCTCTTA was tested. Which binding signal [1] did it give?
A: 9.96 upbm affinity estimate (log intensity, higher = more binding, comparable within an allelic series)

Q: What about the binding signal [2] of the same sequence?
A: 9.9 upbm affinity estimate (log intensity, higher = more binding, comparable within an allelic series)

Q: Which binding signal [1] does the source give for ACTATATG here?
A: 9.48 upbm affinity estimate (log intensity, higher = more binding, comparable within an allelic series)

Q: And the binding signal [2]?
A: 9.35 upbm affinity estimate (log intensity, higher = more binding, comparable within an allelic series)

Q: Which results are given for CCAGTTGC?
A: binding signal [1]: 7.75 upbm affinity estimate (log intensity, higher = more binding, comparable within an allelic series); binding signal [2]: 7.61 upbm affinity estimate (log intensity, higher = more binding, comparable within an allelic series)

Q: With AGAAATAA as the sequence, how does the binding signal [1] read?
A: 10.1 upbm affinity estimate (log intensity, higher = more binding, comparable within an allelic series)

Q: And the binding signal [2]?
A: 10.1 upbm affinity estimate (log intensity, higher = more binding, comparable within an allelic series)

Q: Which results are given for AATTGGTA?
A: binding signal [1]: 10.7 upbm affinity estimate (log intensity, higher = more binding, comparable within an allelic series); binding signal [2]: 11 upbm affinity estimate (log intensity, higher = more binding, comparable within an allelic series)

Q: With CACGTGCG as the sequence, how does the binding signal [1] read?
A: 7.64 upbm affinity estimate (log intensity, higher = more binding, comparable within an allelic series)

Q: And the binding signal [2]?
A: 7.71 upbm affinity estimate (log intensity, higher = more binding, comparable within an allelic series)

Q: What does the source list for CGTGCCGC?
A: binding signal [1]: 7.33 upbm affinity estimate (log intensity, higher = more binding, comparable within an allelic series); binding signal [2]: 7.57 upbm affinity estimate (log intensity, higher = more binding, comparable within an allelic series); binding signal [3]: 9.41 upbm affinity estimate (log intensity, higher = more binding, comparable within an allelic series); binding signal [4]: 9.35 upbm affinity estimate (log intensity, higher = more binding, comparable within an allelic series); binding signal [8]: 9.43 upbm affinity estimate (log intensity, higher = more binding, comparable within an allelic series)

Q: Which results are given for GGACCGAC?
A: binding signal [1]: 7.66 upbm affinity estimate (log intensity, higher = more binding, comparable within an allelic series); binding signal [2]: 7.41 upbm affinity estimate (log intensity, higher = more binding, comparable within an allelic series)

Q: What does the source list for GGCTAATA?
A: binding signal [1]: 11.6 upbm affinity estimate (log intensity, higher = more binding, comparable within an allelic series); binding signal [2]: 11.9 upbm affinity estimate (log intensity, higher = more binding, comparable within an allelic series)
